# In the library only some 4.7% were active in any assay of this set; here they are far more common.
# hDAT+cocaine: changed hDAT dopamine uptake under cocaine IC80, either direction, primary screen, cocaine antagonist project, cell-based, LLC-PK1 hDAT, [14C]-dopamine uptake, MLSMR | Sodium-dependent dopamine transporter (Homo sapiens), Q01959 | 110,000 tested, 1.3% active | AID 449768, 2010 | B-score at 10 µM | LLC-PK1 hDAT cells, [14C]-dopamine uptake with cocaine IC80; actives deviate in either direction;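 active = Z score or B-score, a plate-position-corrected score, falls beyond the plate's 99.7% confidence bounds, in either direction; inactive = both scores lie inside the 99.7% bounds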;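 note: scored against the spread of the other compound wells on the same plate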
# SDO1 yeast rescue: growth rescue of sdo1-depleted yeast, primary screen, S. cerevisiae, bone marrow failure model. S. cerevisiae sdo1-depleted JHY4D growth rescue, OD600 30 h; hits give high values; pdr5 snq2 efflux-pump mutant strain. z-score at 10 µM. 140,000 tested, 0.21% active;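 active = z-score above 3 at both the 24 hr and the 30 hr optical density reads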;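 note: z-score against mean and SD of all compound wells on the same plate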
# PLK1 PBD inh: Plk1 polo box domain binding inhibitors, primary screen, biochemical, fluorescence polarization; Serine/threonine-protein kinase PLK1 (Homo sapiens), P53350; Plk1 PBD phosphopeptide binding; 97,000 tested, 0.13% active; inhibition, %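 (tested at about 20 µM)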; in the data active = inhibition above about 34%, passing the limit was not always enough
# Cav32 inh: Cav3.2 calcium influx blockers – cell-based, Fluo-4 calcium fluorescence, FDSS, MLSMR library, primary screen; B-score at 10 µM; Cav3.2-expressing cells; hits give low values; 100,000 tested, 4% active;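 active = single-dose well whose peak fluorescence ratio is a statistical outlier from its plate by either plate-standardised score or position-corrected B-score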
# Target sequence (O95180 whole entry, looked up): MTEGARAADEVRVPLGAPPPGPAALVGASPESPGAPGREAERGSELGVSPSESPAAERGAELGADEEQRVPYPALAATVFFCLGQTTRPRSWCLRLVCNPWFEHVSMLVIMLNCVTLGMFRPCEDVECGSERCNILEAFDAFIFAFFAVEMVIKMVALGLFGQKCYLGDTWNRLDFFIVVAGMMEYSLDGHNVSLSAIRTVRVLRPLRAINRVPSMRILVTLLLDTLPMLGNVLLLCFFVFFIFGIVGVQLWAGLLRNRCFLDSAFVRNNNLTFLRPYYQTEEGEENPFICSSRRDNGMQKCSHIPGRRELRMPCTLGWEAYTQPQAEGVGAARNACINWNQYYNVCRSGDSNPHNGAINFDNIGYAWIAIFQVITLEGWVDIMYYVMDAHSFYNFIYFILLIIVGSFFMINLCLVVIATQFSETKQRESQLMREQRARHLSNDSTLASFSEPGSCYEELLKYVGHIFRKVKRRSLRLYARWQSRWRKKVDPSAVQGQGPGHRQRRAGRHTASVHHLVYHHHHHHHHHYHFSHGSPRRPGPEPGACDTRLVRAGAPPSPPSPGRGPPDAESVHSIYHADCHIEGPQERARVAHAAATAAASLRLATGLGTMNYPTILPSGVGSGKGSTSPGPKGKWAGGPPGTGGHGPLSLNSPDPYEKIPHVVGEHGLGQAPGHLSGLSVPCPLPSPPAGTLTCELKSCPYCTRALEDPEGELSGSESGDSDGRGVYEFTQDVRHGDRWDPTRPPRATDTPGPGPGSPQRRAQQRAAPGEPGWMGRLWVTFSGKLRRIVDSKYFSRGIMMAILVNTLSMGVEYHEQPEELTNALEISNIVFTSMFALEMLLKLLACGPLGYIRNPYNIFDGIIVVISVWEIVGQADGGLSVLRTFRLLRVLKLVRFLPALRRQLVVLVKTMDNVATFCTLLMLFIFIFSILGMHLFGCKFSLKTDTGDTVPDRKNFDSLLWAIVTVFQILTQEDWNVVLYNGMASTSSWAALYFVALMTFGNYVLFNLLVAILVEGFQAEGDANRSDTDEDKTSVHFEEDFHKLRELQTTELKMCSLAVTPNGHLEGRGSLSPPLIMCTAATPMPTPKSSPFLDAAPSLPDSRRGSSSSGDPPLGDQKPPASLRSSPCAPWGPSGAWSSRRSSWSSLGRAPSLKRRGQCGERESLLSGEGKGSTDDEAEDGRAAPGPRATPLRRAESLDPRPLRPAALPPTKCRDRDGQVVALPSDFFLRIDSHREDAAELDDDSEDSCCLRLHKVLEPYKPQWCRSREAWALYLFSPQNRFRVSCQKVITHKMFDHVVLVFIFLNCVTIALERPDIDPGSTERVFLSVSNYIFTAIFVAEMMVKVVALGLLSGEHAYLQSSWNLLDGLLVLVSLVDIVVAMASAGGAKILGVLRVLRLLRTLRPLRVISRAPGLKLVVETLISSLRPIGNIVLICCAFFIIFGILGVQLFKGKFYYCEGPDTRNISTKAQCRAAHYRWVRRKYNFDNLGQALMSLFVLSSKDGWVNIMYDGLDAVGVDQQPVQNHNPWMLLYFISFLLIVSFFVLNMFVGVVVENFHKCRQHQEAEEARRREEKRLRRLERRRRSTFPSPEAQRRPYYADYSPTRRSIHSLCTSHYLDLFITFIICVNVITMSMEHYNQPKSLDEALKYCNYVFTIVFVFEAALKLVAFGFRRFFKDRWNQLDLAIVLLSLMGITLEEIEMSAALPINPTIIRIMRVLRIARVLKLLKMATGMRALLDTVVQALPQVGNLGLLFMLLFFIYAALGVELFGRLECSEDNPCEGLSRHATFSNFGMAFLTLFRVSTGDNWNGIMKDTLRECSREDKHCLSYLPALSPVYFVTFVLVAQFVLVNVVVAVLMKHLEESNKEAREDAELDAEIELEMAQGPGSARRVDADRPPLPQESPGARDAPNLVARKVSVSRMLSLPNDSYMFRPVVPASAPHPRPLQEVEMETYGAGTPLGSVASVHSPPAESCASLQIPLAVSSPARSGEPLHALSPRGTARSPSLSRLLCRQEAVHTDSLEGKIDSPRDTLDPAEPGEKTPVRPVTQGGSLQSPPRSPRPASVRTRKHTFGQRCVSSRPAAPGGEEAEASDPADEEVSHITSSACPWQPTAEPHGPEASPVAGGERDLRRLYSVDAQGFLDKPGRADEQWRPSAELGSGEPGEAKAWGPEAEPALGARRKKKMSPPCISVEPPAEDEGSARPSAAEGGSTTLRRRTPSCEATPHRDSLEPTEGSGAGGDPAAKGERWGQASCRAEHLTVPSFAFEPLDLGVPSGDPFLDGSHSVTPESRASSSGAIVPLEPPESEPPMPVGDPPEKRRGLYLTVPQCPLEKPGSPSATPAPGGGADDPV
# PTK2B oligo ant: antagonists of Pyk2 self-association, primary screen, Q293 cells, FERM NanoBiT luminescence, HTS. z-score (the deposit names both 25 µM and 10 µM). 99,000 tested, 0.83% active. hits give low values;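 active = Z-score of -3 or lower, scaled per plate to the spread of control and sample wells; inactive = z-score above -3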;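 note: negative z-score means lost luminescence so less FERM oligomerization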
# PLK1 inh: human PLK1 kinase inhibitors, primary screen, biochemical, TR-FRET | AID 619, 2007 | recombinant PLK1 kinase, TR-FRET peptide phosphorylation | 97,000 tested, 0.53% active | inhibition, % at 10 µM;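 active = inhibition of 50% or more in the single-concentration screen; inactive = inhibition below 50%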;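 note: 0% = DMSO max control and 100% = H-89 dihydrochloride min control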
# * marks the source's active call; other numbers are inactive results; / = not tested or not shown; [ ] = dose if it differs, or a comment.
SMILES,hDAT+cocaine,SDO1 yeast rescue,PLK1 PBD inh,Cav32 inh,PTK2B oligo ant,PLK1 inh
CCOC(=O)C1=C(C)N=C2SC(C)C(=O)N2C1c1ccc(C(=O)OC)cc1 (stereo not given),0.06,0.64,-12,-7.5*,-0.38,-9
Cc1ccc(C(C(=O)NC2CCCCC2)N(CCC(C)C)C(=O)CNC(=O)c2ccco2)o1 (stereo not given),0.28,0.03,13,-4.7*,-0.52,-10
CC1CN(C(=O)Nc2ccc3snnc3c2)c2ccccc21 (stereo not given),2.6*,-0.29,/,-1.9,/,/
Cc1cc(C)c(S(=O)(=O)N2CCC(C(=O)NCc3ccc(Cl)cc3Cl)CC2)c(C)c1,0.14,-2.8,-19,-4.7*,-1,-3
O=C(NC1CC2CCC(C1)N2C(=O)NCc1ccccc1)C1CC1 (stereo not given),-0.078,-0.28,-4,0.93,-0.22,-13
O=C(NCc1ccc(F)cc1)C(=O)NCC1OCCN1C(=O)c1ccc(Cl)cc1 (stereo not given),2.4*,0.86,/,1.6,/,/
CC1(c2nnc(-c3cccc(Cl)c3)o2)CC(c2ccc(F)cc2)=NO1 (stereo not given),0.14,/,/,-0.47,/,/
COC(=O)C(Cc1c[nH]c2ccccc12)NC(=O)c1cc(-c2ccc(OC)c(OC)c2)oc1C (stereo not given),/,-0.36,/,/,0.46,/
CCN(CC)C(=O)CSc1nc(N)c2c3c(sc2n1)CC(C)CC3 (stereo not given),2.1*,-2.3,-13,0.5,-1,-3
O=C(NCc1ccncc1)C1CCCCC1,-8*,0.17,6,-0.33,0.33,-6
O=C1CC(c2cc([N+](=O)[O-])ccc2Cl)c2c(ccc3ccccc23)N1 (stereo not given),/,-0.51,/,/,/,/
CC(C)C1O/C(=N/C(=O)Nc2ccc(Cl)c(Cl)c2)NC1=O (stereo not given),-0.14,-1.9,6,-5*,-0.05,-5
CCN1C(=O)C(F)(CC)C(=O)c2ccccc21 (stereo not given),/,1.3,/,/,0.1,/
COc1ccc(C(=O)N/C(=C\c2cn(C)c3ccccc23)C(=O)OCC(C)C)cc1,/,-1.5,/,/,/,/
Cc1nnsc1C(=O)NC(C)C12CC3CC(CC(C3)C1)C2 (stereo not given),-0.28,-1,-13,-0.038,-0.93,-1
COc1ccc(-n2c(COc3ccc4ccccc4c3)nnc2SCC(=O)NCc2ccco2)cc1,0.0029,-1.6,-2,-6.4*,-1.2,6
CCOC(=O)c1sc2nc(CN3CCN(c4cccc(C(F)(F)F)c4)CC3)[nH]c(=O)c2c1C,/,-0.11,/,/,/,/
O=C1c2ccccc2C(Nc2ccc(F)c(Cl)c2)N1Cc1ccco1 (stereo not given),-1.2,-1.7,-20,-6*,/,-13
O=C(CSc1ccc2nnc(CCNS(=O)(=O)c3ccccc3)n2n1)Nc1nc2ccccc2s1,/,0.76,/,/,/,/
O=C(COC(=O)c1cc(-c2cccs2)nn1-c1ccccc1)Nc1ccc(F)c([N+](=O)[O-])c1,/,-0.64,/,/,/,/
CC(=O)COc1ncn(-c2ccccc2)n1,0.66,0.78,13,-4.4*,0.74,-18
CC(=O)N/C(=C\c1ccccc1)C(=O)OCC(=O)N(C)C1CCCCC1,/,1.2,/,/,/,/
CCc1ccccc1N(C)C(=O)CCc1nc(-c2ccc(C)cc2)no1,-0.31,-1.6,11,-5.5*,-2.1,-6
O=C(/C=C/c1ccccc1)NCCSCc1ccccc1Cl,-0.22,-1.5,19,-5.7*,0.92,-19
Cc1cc(C)c(C#N)c(SCC2COc3ccccc3O2)n1 (stereo not given),-0.2,0.25,1,-4.7,-3.3*,-6
SMILES,hDAT+cocaine,SDO1 yeast rescue,PLK1 PBD inh,Cav32 inh,PTK2B oligo ant,PLK1 inh
COc1cc(/C=C/C(=O)c2ccc(NS(=O)(=O)c3ccc(C)cc3)cc2)ccc1OC(F)F,/,-0.16,/,/,/,/
CCN(CCCn1c(SCC#N)nc2ccccc2c1=O)c1ccccc1,0.5,-1.4,12,-5.4*,-2.4,8
CCOC(=O)c1c(NC(=O)CSc2nnc(-c3ccccc3)n2CC)sc(C(C)=O)c1C,2.5*,-0.06,-6,0.037,-1.5,-8
CCCC(=O)Nc1nc2c(OC)ccc(OC)c2s1,0.16,-0.11,0,-0.63,/,63*
C=C(C)Cn1c(SCC#N)nc2ccccc2c1=O,-2.9*,-0.24,12,/,-0.18,-16
Cc1cc(C)nc(NS(=O)(=O)c2ccc(NC(=O)C3(c4ccccc4)CCCC3)cc2)n1,/,0.52,/,/,/,/
CCOC(=O)[C@@H]1[C@H]2COc3ccc(Br)cc3[C@@H]2N2C(=O)N(c3cccc(F)c3)C(=O)[C@]12C,0.031,/,/,-1.7,/,/
COc1ccc2c(c1)c(=O)c(Br)c(C)n2Cc1ccccc1,-1.4,-0.58,/,-0.1,-0.47,/
O=C(/C=C/c1cccc(Cl)c1)NCCN1CCOCC1,/,0.61,/,/,/,/
O=C(Cc1cccs1)N(Cc1ccco1)C1(C(=O)NC2CCCC2)CCCCC1,0.069,-0.96,/,-5.2*,-1.7,/
CCCCCn1c(=O)[nH]c2cc(C(=O)NCCCN(CC)CC)ccc2c1=O,-3.7*,0.29,-15,0.43,-0.97,-13
CCC1(C(=O)c2ccccc2)C2c3cc(Br)ccc3OC(=O)C21C(=O)N1CCOCC1 (stereo not given),-0.32,-0.82,-10,-4.3*,-1,-15
COc1ccccc1/C=C1\CCCC2=C1Nc1nnnn1C2c1ccccc1OC (stereo not given),/,-0.86,/,/,/,/
Cc1ccc(C(=O)c2ccc(N3CCOCC3)c(F)c2)cc1,4.5*,1.1,-17,-0.04,1.2,-13
COc1ccc(CCNC(=O)C2CCN(Cc3nc(-c4cccc(Cl)c4)oc3C)CC2)cc1OC,/,0.8,/,/,0.84,/
O=C(Cn1ncc2c3ccccc3n(Cc3ccc(F)cc3)c2c1=O)N1CCN(c2ncccn2)CC1,2.8*,-1.3,-5,-2.7,-1,5
COc1ccc(C2N=C(c3ccccc3)NC(c3ccccc3)=N2)cc1,0.42,-0.28,15,-1.3,0.29,-7
CCCOc1ccc(Cn2c(=O)oc3ccc(C)cc32)cc1OC,0.022,-1,-22,-1.7,-1.9,-4
O=C(CN(Cc1ccco1)C(=O)c1ccc(Cl)cc1)Nc1c(Cl)cc(Cl)cc1Cl,/,-0.7,/,/,/,/
O=c1c2sccc2nc(SCc2ccc([N+](=O)[O-])cc2)n1Cc1ccccn1,/,-0.88,/,/,/,/
CCOC(=O)Cc1ccc(NC(=O)c2ccc(C(C)(C)C)cc2)cc1,-0.33,-0.76,7,-8.1*,1.7,5
CC(=O)Nc1ccc(S(=O)(=O)Nc2cccc(-c3nc4ccccc4o3)c2)cc1,0.015,-0.46,-20,-2.4,-0.68,6
Cc1cc(NC(=O)c2ccco2)ccc1-n1cnnn1,0.62,-0.37,21,0.68,1.9,-6
Cc1c(C(=O)NC2CCCc3ccccc32)oc2ccccc12 (stereo not given),-0.49,-2,2,-4.6*,-0.48,-2
